# Test results published in PubChem BioAssay (NCATS).
# Several values for one entry are separate records, joined by “and”; a condition that tells them apart may be missing. Identical values can stand only once. Inconclusive results are not listed. A call without a number means that no potency is given here. Activity calls are given as the source filed them. Unless noted, the call rests on the fitted dose curve. Numbered stars: 1 amine (or outer) side, 2 acyl side, 3 side chain; on linkers, the order of the positions; unused ones are H or OH. Bridge positions count the residues as written; N and C are the ends. Square brackets hold non-standard residues; d marks the D form. Peptide text beside a SMILES is read from it. I, II: the chains in the order shown. Actinocin(9to1) = Cc1c2oc3c(C)ccc(C(=O)[*:1])c3nc-2c(C(=O)[*:2])c(N)c1=O; NMeV = CN[C@H](C(=O)O)C(C)C; Sar = CNCC(=O)O
# Experiments:
# [1] = Primary qHTS for inhibitors of MERS-S pseudo-typed particle cell entry (AID 1479149); settings: MERS-S pseudotyped particle entry, luciferase; series mostly up to 57.1 µM; further: nearly all actives have a fitted effect of over 60% in size; further: potency means the concentration at half of the fitted maximal effect
# [2] = Primary qHTS for Vero E6 cytotoxicity: counterscreen for inhibitors of SARS-S pseudo-typed particle cell entry (AID 1479150); settings: cell viability; series mostly up to 57.1 µM
# [3] = Cytotoxicity counterscreen for inhibitors of SARS-CoV-2 cell entry (AID 1645845); settings: cell viability (SARS-CoV-2 entry assay cells); series mostly up to 57.1 µM; further: nearly all actives have a fitted effect of over 50% in size; further: potency means the concentration at half of the fitted maximal effect
# Outline: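 Counterscreen run in the same HEK293-ACE2 line as the pseudotyped-particle entry assay, without particles. Viability after 48 h at 37 C was read as ATP luminescence, scaled between cell-containing and cell-free wells.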
# [4] = Primary qHTS to identify inhibitors of SARS-CoV-2 cell entry (AID 1645846); settings: SARS-CoV-2 pseudovirus cell entry assay, luminescence; activity change, negative = inhibition: at 57.1 µM (top of the series) unless noted; series mostly up to 57.1 µM; further: nearly all actives have a fitted effect of over 45% in size; further: potency means the concentration at half of the fitted maximal effect
# Outline: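 Data are normalized to wells receiving SARS-CoV-2-S pseudoparticles and those given bald particles. Entry signal was luciferase luminescence in stable hACE2 Expi293F cells, 48 hr post-infection, after 1 hr compound pretreatment.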
# [5] = Confirmatory qHTS to identify inhibitors of SARS-CoV-2 cell entry (AID 1645844); settings: SARS-CoV-2 pseudotyped particle cell entry, luciferase; series mostly up to 57.2 µM; further: potency means the concentration at half of the fitted maximal effect; nearly all actives have a fitted effect of over 45% in size
# Outline: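 HEK293-ACE2, overnight seeding; cpd 1 h, 37C/5% CO2; + SARS-CoV-2-S MLV PP (Wuhan-Hu-1, ΔC19); 48 h; Bright-Glo luminescence. Data normalised to S PP and bald PP wells.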
# [6] = Primary qHTS for inhibitors of La Crosse Virus (LACV) - induced cell death in SH-SY5Y cells (AID 1508616; active means well fitted curve in the direction sought with a large enough effect; an effect the other way counts as inactive or inconclusive; further: potency means the concentration at half of the fitted maximal effect;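 on activity change: top concentration of the series differs between compounds; higher means more rescue of cells from virus-induced death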); settings: SH-SY5Y LACV cytopathicity rescue, ATP luminescence, 6 d; series mostly up to 4.29 µM
# Outline: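 SH-SY5Y, 6000 cells/well; cpd via pin tool in DMSO; LACV 0.01 MOI; 6 d 37C 5% CO2; ATPLite, 5 min RT; luminescence normalized to ±virus DMSO controls.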
# [7] = target: Calcium and integrin-binding protein 1 (Homo sapiens) (UniProt Q99828); assay: Validation qHTS for Identification of Calcium Integrin Binding protein 1 (CIB1) Competitor (AID 1508618; active means well fitted curve in the direction sought with a large enough effect; an effect the other way counts as inactive or inconclusive; further: potency means the concentration at half of the fitted maximal effect); settings: CIB1-GST / FITC-alphaIIb peptide fluorescence polarization; series mostly up to 114 µM
# Outline: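 Displacement of FITC-alphaIIb peptide (100 nM) from CIB1-GST (1 uM) is monitored by polarization in quantitative HTS format; buffer carries 5 mM CaCl2 and 125 mM NaCl at pH 7.4, incubations are at room temperature.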
# [8] = target: Calcium and integrin-binding protein 1 (Homo sapiens) (UniProt Q99828); assay: Primary qHTS for Identification of Calcium Integrin Binding Protein 1 (CIB1) Competitor (AID 1508620; active means well fitted curve in the direction sought with a large enough effect; an effect the other way counts as inactive or inconclusive;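 further: GST tagged CIB1 binding a fluorescein labelled alphaIIb integrin peptide tracer; top concentration of the series differs between compounds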); settings: CIB1-GST / FITC-alphaIIb peptide fluorescence polarization; series mostly up to 114 µM
# Outline: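 Fluorescence polarization competition: GST-tagged CIB1 (1 uM final) preincubated with compound 15 min at room temperature, then FITC-labelled alphaIIb peptide (100 nM final) added. After 15 min at room temperature, polarization read at Ex 480/Em 540.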
# [9] = Counterscreen qHTS for small molecule stabilizers of the endoplasmic reticulum resident proteome: GLuc-NoTag assay (AID 1508627; active means well fitted curve in the direction sought with a large enough effect; an effect the other way counts as inactive or inconclusive; further: potency means the concentration at half of the fitted maximal effect); settings: Gaussia luciferase NoTag secretion counterscreen, luminescence, thapsigargin 100 nM for final 4 h; series mostly up to 76.4 µM
# Outline: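 Counterscreen line: SH-SY5Y-GLuc-NoTag. Seed, 5 h; compound, 19 h; thapsigargin 100 nM, 4 h; 37C/5% CO2. Readout: secreted GLuc luminescence, coelenterazine 0.07x final, no lysis.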
# [10] = Confirmatory qHTS for VERO E6 Cytotoxicity Assay: Counterscreen for SARS-CoV-2 CPE Assay (AID 1508605); settings: cell viability luminescence; series mostly up to 20 µM; further: nearly all actives have a fitted effect of over 60% in size
# [11] = target: Cytochrome P450 2D6 (Homo sapiens) (UniProt P10635); assay: Cytochrome P450 family 2 subfamily D member 6 (CYP2D6) small molecule antagonists: luciferase biochemical (cell-free) qHTS assay (AID 1645840; active means well fitted curve in the direction sought with a large enough effect in the repeat runs; an effect the other way counts as inactive or inconclusive; further: nearly all actives have a fitted effect of over 55% in size); settings: P450-Glo CYP2D6 enzyme, luciferin luminescence, 1 h; series mostly up to 57.4 µM
# Outline: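 P450-Glo CYP2D6 system: proluciferin substrate converted by enzyme to luciferin, read by luminescence proportional to activity. Enzyme-substrate mix with compound 10 min at room temperature, then NADPH regeneration 1 h before detection reagent.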
# [12] = target: Cytochrome P450 2C9 (Homo sapiens) (UniProt P11712); assay: Cytochrome P450 family 2 subfamily C member 9 (CYP2C9) small molecule antagonists: luciferase biochemical (cell-free) qHTS assay (AID 1645842; active means well fitted curve in the direction sought with a large enough effect in the repeat runs; an effect the other way counts as inactive or inconclusive; further: nearly all actives have a fitted effect of over 55% in size; further: potency means the concentration at half of the fitted maximal effect); settings: P450-Glo CYP2C9 enzyme assay, luciferin luminescence; series mostly up to 57.4 µM
# Outline: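 P450-Glo CYP2C9 system: proluciferin substrate with enzyme in mix containing 0.4% BSA, 10 min at room temperature, then NADPH regeneration solution added and incubated 1 h at 37C. Detection reagent stopped reaction; luminescence read after 20 min as RLU.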
# [13] = Primary qHTS for small molecule stabilizers of the endoplasmic reticulum resident proteome: Secreted ER Calcium Modulated Protein (SERCaMP) assay (AID 1508630; active means well fitted curve in the direction sought with a large enough effect; an effect the other way counts as inactive or inconclusive); settings: SH-SY5Y GLuc-SERCaMP (Gaussia luciferase released on ER calcium loss) secretion, thapsigargin, luminescence; series mostly up to 38.4 µM
# Outline: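 The SH-SY5Y reporter protocol was run at 3 concentrations up to 38.3 uM (primary) or 11 concentrations (follow-up): 16 h compound, 100 nM thapsigargin for 4 h, then extracellular luciferase luminescence.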
# [14] = target: Calcium and integrin-binding protein 1 (Homo sapiens) (UniProt Q99828); assay: Confirmatory qHTS for Identification of Calcium Integrin Binding Protein 1 (CIB1) Competitor (AID 1508617; active means well fitted curve in the direction sought with a large enough effect; an effect the other way counts as inactive or inconclusive; further: nearly all actives have a fitted effect of over 65% in size); settings: CIB1 binding competition assay, biochemical qHTS; series mostly up to 114 µM
# Outline: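 Confirmatory qHTS measures displacement of a FITC-alphaIIb peptide (100 nM) from CIB1-GST (1 uM) by fluorescence polarization. Calcium-containing HEPES buffer, pH 7.4; two 15 min room-temperature incubations.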
# [15] = target: Cytochrome P450 3A4 (Homo sapiens) (UniProt P08684); assay: Cytochrome P450 family 3 subfamily A member 4 (CYP3A4) small molecule antagonists: luciferase qHTS assay (AID 1645841; active means well fitted curve in the direction sought with a large enough effect in the repeat runs; an effect the other way counts as inactive or inconclusive; further: nearly all actives have a fitted effect of over 45% in size); settings: P450-Glo CYP3A4 enzyme assay, luciferin luminescence; series mostly up to 57.4 µM
# Outline: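 P450-Glo CYP3A4 enzyme with proluciferin substrate preincubated 10 min with compound at room temperature, then NADPH regeneration 1 h. Luciferin detection reagent added for 20 min; luminescence recorded. Ketoconazole positive control.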
# [16] = A High-Content qHTS Against Drug Library for the Identification of Small Molecules that Inhibit DYT1 Early Onset Primary Dystonia-Associated Cell Pathology (AID 1645839); settings: HEK293 Flp-In EGFP-delE TorsinA, punctate imaging, 48 h; series mostly up to 46.1 µM
# Outline: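 Cells were seeded and left for 24 h, then dosed with compound alongside tetracycline induction of mutant EGFP-TorsinA. They were incubated for 48 h, fixed in 4% paraformaldehyde, permeabilized and imaged for mislocalization (%pathology) and cell count.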
# [17] = Confirmatory qHTS for small molecule stabilizers of the endoplasmic reticulum resident proteome: Secreted ER Calcium Modulated Protein (SERCaMP) assay (AID 1508628; active means well fitted curve in the direction sought with a large enough effect; an effect the other way counts as inactive or inconclusive; further: nearly all actives have a fitted effect of over 40% in size); settings: SERCaMP secreted luciferase ER calcium/proteostasis reporter; series mostly up to 76.3 µM
# Outline: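 Reporter secretion upon ER calcium depletion (100 nM thapsigargin, 4 h, 37C) is measured as medium luminescence with coelenterazine, after 16 h compound pretreatment of SH-SY5Y-GLuc-SERCaMP cells; primary at three concentrations up to 38.3 uM, follow-up at 11 (up to 76.6 uM).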
# Cytochrome P450 2C9 (Homo sapiens), sequence (P11712 whole entry, looked up): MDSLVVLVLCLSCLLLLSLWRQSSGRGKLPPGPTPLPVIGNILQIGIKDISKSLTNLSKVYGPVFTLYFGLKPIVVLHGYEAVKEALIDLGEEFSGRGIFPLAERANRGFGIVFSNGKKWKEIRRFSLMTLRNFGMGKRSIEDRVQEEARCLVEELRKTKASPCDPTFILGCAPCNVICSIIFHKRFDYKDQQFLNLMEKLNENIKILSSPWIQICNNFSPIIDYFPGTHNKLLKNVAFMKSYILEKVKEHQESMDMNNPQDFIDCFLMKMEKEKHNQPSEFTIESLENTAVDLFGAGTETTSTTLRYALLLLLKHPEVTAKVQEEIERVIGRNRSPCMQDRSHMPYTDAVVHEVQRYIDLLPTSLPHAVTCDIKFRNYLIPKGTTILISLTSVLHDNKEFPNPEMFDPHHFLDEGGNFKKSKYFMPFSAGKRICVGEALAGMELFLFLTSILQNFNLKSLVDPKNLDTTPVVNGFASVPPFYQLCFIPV
# Calcium and integrin-binding protein 1 (Homo sapiens), sequence (Q99828 whole entry, looked up): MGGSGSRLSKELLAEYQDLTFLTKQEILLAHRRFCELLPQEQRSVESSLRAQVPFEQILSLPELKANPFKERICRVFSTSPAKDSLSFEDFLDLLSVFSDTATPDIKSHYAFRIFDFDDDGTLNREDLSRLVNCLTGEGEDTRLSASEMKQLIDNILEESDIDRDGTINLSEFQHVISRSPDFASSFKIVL
# Cytochrome P450 2D6 (Homo sapiens), sequence (P10635 whole entry, looked up): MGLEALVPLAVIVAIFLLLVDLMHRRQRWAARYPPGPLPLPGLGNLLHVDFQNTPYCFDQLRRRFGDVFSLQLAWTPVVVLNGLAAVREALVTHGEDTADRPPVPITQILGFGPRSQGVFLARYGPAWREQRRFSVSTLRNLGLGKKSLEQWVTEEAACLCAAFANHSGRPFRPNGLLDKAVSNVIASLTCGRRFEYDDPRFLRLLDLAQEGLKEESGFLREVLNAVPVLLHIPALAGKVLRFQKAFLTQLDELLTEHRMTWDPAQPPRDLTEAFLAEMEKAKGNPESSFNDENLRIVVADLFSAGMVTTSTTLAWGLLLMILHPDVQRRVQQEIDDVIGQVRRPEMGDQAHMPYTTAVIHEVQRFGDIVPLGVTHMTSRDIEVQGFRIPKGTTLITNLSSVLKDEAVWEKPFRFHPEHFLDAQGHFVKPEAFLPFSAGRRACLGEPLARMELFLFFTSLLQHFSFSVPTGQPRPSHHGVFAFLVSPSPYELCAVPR
# Cytochrome P450 3A4 (Homo sapiens), sequence (P08684 whole entry, looked up): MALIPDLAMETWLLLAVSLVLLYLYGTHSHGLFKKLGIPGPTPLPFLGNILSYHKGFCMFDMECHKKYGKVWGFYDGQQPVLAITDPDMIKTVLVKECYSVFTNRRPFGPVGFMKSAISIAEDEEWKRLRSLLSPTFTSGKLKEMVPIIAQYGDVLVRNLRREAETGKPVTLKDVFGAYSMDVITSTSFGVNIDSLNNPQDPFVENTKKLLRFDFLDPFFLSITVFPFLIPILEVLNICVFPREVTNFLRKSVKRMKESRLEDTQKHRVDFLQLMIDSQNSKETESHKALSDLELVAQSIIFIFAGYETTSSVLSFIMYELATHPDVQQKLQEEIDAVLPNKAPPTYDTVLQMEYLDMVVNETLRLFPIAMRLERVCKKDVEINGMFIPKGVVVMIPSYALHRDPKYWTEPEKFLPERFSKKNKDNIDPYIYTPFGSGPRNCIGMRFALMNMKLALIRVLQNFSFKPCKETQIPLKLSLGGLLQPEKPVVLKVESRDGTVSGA
smiles,measurement,setting,value
CC(=O)N(O)CCCCCNC(=O)CCC(=O)N(O)CCCCCNC(=O)CCC(=O)N(O)CCCCCN,Potency,[1],inactive
same,Potency,[2],inactive
same,Potency,[3],25.1 µM (active)
CNCC[C@@H](Oc1ccccc1C)c1ccccc1,Potency,[2],inactive
same,Potency,[3],inactive
same,"activity change, negative = inhibition",[4],-15.9%
OCCN1CCN(CCCN2c3ccccc3Sc3ccc(C(F)(F)F)cc32)CC1,Potency,[2],inactive
same,Potency,[3],inactive
CC(C)C[C@H](NC(=O)[C@H](Cc1ccccc1)NC(=O)c1cnccn1)B(O)O,Potency,[1],inactive
same,"activity change, negative = inhibition",[4],-95.1%
CCC1=C[C@@H]2CN(C1)Cc1c([nH]c3ccccc13)[C@@](C(=O)OC)(c1cc3c(cc1OC)N(C)[C@H]1[C@@](O)(C(=O)OC)[C@H](OC(C)=O)[C@]4(CC)C=CCN5CC[C@]31[C@@H]54)C2,Potency,[1],3.16 µM (active)
same,Potency,[5],1.48 µM (active)
same,Potency,[3],inactive
Fc1ccc(C(OCCN2CCN(CCCc3ccccc3)CC2)c2ccc(F)cc2)cc1,Potency,[6],inactive
same,Potency,[7],inactive
same,Potency,[8],inactive
same,Potency,[9],44.7 µM (active)
same,Potency,[4],17.8 µM (active)
COC(=O)C1=C(C)NC(C)=C(C(=O)OCC(C)C)C1c1ccccc1[N+](=O)[O-] (centres undefined),Potency,[2],inactive
same,Potency,[5],6.07 µM (active)
CNCCCC1c2ccccc2C=Cc2ccccc21,Potency,[2],inactive
same,Potency,[10],inactive
same,Potency,[3],inactive
CCCNCC(O)COc1ccccc1C(=O)CCc1ccccc1 (centres undefined),Potency,[2],inactive
same,Potency,[10],inactive
same,Potency,[3],inactive
same,Potency,[4],20 µM (active) and 35.5 µM (active)
NNc1nncc2ccccc12,Potency,[1],inactive
same,Potency,[3],inactive
O=c1[nH]c2ccccc2n1CCCN1CCC(n2c(=O)[nH]c3cc(Cl)ccc32)CC1,Potency,[2],inactive
same,Potency,[6],inactive
same,Potency,[7],inactive
same,Potency,[8],inactive
same,Potency,[3],inactive
same,"activity change, negative = inhibition",[4],-22.6%
C[C@H]1O[C@@H](O[C@H]2[C@@H](O)C[C@H](O[C@H]3[C@@H](O)C[C@H](O[C@H]4CC[C@@]5(C)[C@H](CC[C@@H]6[C@@H]5CC[C@]5(C)[C@@H](C7=CC(=O)OC7)CC[C@]65O)C4)O[C@@H]3C)O[C@@H]2C)C[C@H](O)[C@@H]1O,Potency,[1],inactive
same,Potency,[11],inactive
same,Potency,[12],inactive
CSc1ccc2c(c1)N(CCC1CCCCN1C)c1ccccc1S2 (centres undefined),Potency,[2],inactive
Nc1ccn([C@@H]2O[C@H](CO)[C@@H](O)C2(F)F)c(=O)n1,Potency,[2],inactive
same,Potency,[5],0.341 µM (active)
"Cc1c2oc3c(C)ccc(C(=O)N[C@@H]4C(=O)N[C@H](C(C)C)C(=O)N5CCC[C@H]5C(=O)N(C)CC(=O)N(C)[C@@H](C(C)C)C(=O)O[C@@H]4C)c3nc-2c(C(=O)N[C@@H]2C(=O)N[C@H](C(C)C)C(=O)N3CCC[C@H]3C(=O)N(C)CC(=O)N(C)[C@@H](C(C)C)C(=O)O[C@@H]2C)c(N)c1=O (I: T[dV]P[Sar][NMeV] / II: T[dV]P[Sar][NMeV]; ester I:1-I:C, II:1-II:C; linker I:N-II:N via Actinocin(9to1))",Potency,[2],inactive
same,Potency,[5],0.0764 µM (active)
same,Potency,[3],inactive
same,"activity change, negative = inhibition",[4],-94.7%
CNCCC(Oc1ccc(C(F)(F)F)cc1)c1ccccc1 (centres undefined),Potency,[2],inactive
same,Potency,[10],inactive
same,Potency,[5],6.81 µM (active)
O=C(c1ccc(OCCN2CCCCC2)cc1)c1c(-c2ccc(O)cc2)sc2cc(O)ccc12,Potency,[1],11.2 µM (active)
same,Potency,[2],inactive
same,Potency,[4],31.6 µM (active)
O=C(O)C(=O)c1cn(Cc2ccccc2)c2ccc(-c3ccc(OC(F)(F)F)cc3)cc12,Potency,[10],inactive
same,Potency,[8],inactive
same,outcome,[13],inactive
same,Potency,[12],16.9 µM (active)
same,Potency,[3],inactive
same,"activity change, negative = inhibition",[4],-24.2%
C=C(C)[C@H]1Cc2c(ccc3c2O[C@@H]2COc4cc(OC)c(OC)cc4[C@@H]2C3=O)O1,Potency,[1],inactive
same,Potency,[6],0.316 µM (active)
same,Potency,[7],inactive
same,Potency,[8],inactive
same,outcome,[13],inactive
same,Potency,[11],inactive
same,Potency,[12],6.17 µM (active)
same,"activity change, negative = inhibition",[4],-94.7%
COc1c(C)c2c(c(O)c1C/C=C(\C)CCC(=O)O)C(=O)OC2,Potency,[2],inactive
same,Potency,[5],0.607 µM (active)
same,Potency,[4],1 µM (active)
CN1C[C@H](CNC(=O)OCc2ccccc2)C[C@@H]2c3cccc4c3c(cn4C)C[C@H]21,Potency,[6],inactive
same,outcome,[14],inactive
same,Potency,[7],44.7 µM (active)
same,outcome,[15],inactive
same,Potency,[12],inactive
CNCC(O)c1ccc(O)cc1 (centres undefined),Potency,[6],inactive
same,Potency,[7],inactive
same,Potency,[8],inactive
same,outcome,[13],inactive
same,Potency,[16],inactive
same,Potency,[11],inactive
same,Potency,[12],inactive
same,Potency,[3],inactive
same,"activity change, negative = inhibition",[4],-17.4%
COC[C@@H](NC(C)=O)C(=O)NCc1ccccc1,Potency,[6],inactive
same,Potency,[8],inactive
same,Potency,[17],inactive
same,outcome,[13],inactive
same,Potency,[16],inactive
same,Potency,[11],inactive
same,Potency,[12],inactive
same,Potency,[3],inactive
N#CC(C#N)=Cc1ccc(O)c(O)c1,Potency,[6],inactive
same,Potency,[7],inactive
same,Potency,[8],inactive
same,Potency,[16],inactive
same,Potency,[12],inactive
COC[C@H]1OC(=O)c2coc3c2[C@@]1(C)C1=C(C3=O)C2CCC(=O)[C@@]2(C)C[C@H]1OC(C)=O (some centres undefined),Potency,[6],inactive
same,Potency,[7],inactive
same,Potency,[3],inactive
same,"activity change, negative = inhibition",[4],3.38%
